Measurements reported in PubChem BioAssay (NCATS).
Records with an inconclusive call do not appear. Entries that show only a call come without a potency. Active and inactive are the calls of the source. Unless noted, calls follow the shape of the dose curve; as a rule, active = well fitted curve in the direction sought with a large enough effect; inconclusive = small, poorly fitted or top-dose-only effect, or another doubt; inactive = no such curve, though single readings can be large; an effect the other way counts as inactive or inconclusive.

How the values were obtained:
[1] = molecular target: Calcium and integrin-binding protein 1 (Homo sapiens) (UniProt Q99828); experiment: Primary qHTS for Identification of Calcium Integrin Binding Protein 1 (CIB1) Competitor (AID 1508620);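 also: GST tagged CIB1 binding a fluorescein labelled alphaIIb integrin peptide tracer; top concentration of the series differs between compounds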
Chain of Calcium and integrin-binding protein 1 (Homo sapiens) (Q99828 whole entry, looked up): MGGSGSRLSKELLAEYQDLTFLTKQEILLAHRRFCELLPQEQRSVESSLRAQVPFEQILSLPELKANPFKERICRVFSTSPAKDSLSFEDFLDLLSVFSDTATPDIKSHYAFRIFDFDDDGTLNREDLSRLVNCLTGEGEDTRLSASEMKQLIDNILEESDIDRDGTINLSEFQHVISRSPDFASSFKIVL
In short: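 CIB1-GST (1 uM final) and compound incubated 15 min at room temperature before adding FITC-alphaIIb peptide tracer (100 nM final). Competition for binding read by fluorescence polarization (ex 480, em 540) after another 15 min at room temperature.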

[2] = Primary qHTS for inhibitors of nuclear receptor binding SET domain protein 2 (NSD2) in an isogenic RCH-ACV NSD2 p.E1099K mutant (9B) (AID 1645876); also: nearly all actives have a fitted effect of over 70% in size; also: potency is read from the fitted curve at half-maximal effect
[3] = Primary qHTS for inhibitors of nuclear receptor binding SET domain protein 2 (NSD2) in an RCH-ACV wild type WT cells (2C) (AID 1645877); also: potency is read from the fitted curve at half-maximal effect; nearly all actives have a fitted effect of over 70% in size
[4] = molecular target: Glutathione peroxidase 1 (Homo sapiens) (UniProt P07203); experiment: Primary qHTS Assay for Inhibitors of Recombinant Selenoprotein Glutathione Peroxidase 1 (GPX1) (AID 1845191); also: nearly all actives have a fitted effect of over 65% in size
Chain of Glutathione peroxidase 1 (Homo sapiens) (P07203 whole entry, looked up): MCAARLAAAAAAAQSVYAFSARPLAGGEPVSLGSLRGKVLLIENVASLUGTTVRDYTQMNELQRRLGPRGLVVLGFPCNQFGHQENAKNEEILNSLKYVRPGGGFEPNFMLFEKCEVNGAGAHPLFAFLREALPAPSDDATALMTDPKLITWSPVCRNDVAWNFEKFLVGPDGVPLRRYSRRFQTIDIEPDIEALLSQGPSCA
In short: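 10 nM GPX1 + cpd, 30 min RT; start w/ 1 mM GSH, 0.5 mM cumene hydroperoxide, 0.5 mM NADPH, 100 nM GR, 0.01% BSA; buffer 50 mM Tris-HCl pH 7.5, 2 mM EDTA, 150 mM NaCl; Fl 340/450, 0 & 15 min.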

[5] = qHTS drug screen for cell cycle checkpoint inhibitors in PARPi-resistant BRCA-mutant ovarian cancer cell lines. (AID 1963452; calls by dose curve); settings: PEO1/OlaR viability, CellTiter-Glo luminescence, 96 h, stronger effect = lower value
In short: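 PEO1, PEO4 and PEO1/OlaR ovarian cancer cells, 600 per well, exposed 96 h at 37C to a dilution series. Viability read by CellTiter-Glo luminescence, normalized to DMSO and empty wells; activity summarized as Z-AUC.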

[6] = qHTS profiling of the MIPE4 collection as inhibitors of Plasmodium falciparum (3D7) proliferation (AID 743344; call rule not given here); settings: P. falciparum 3D7 in erythrocytes, SYBR Green DNA fluorescence, 72 h; at 28.5 µM (top of the series)
In short: (§1)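 Erythrocytes infected with P. falciparum (0.3% parasitemia, 2.5% hematocrit) incubated with compounds 72 h at 37 C, 5% CO2. Lysis with saponin/Triton buffer containing SYBR Green I, overnight at room temperature in the dark; DNA fluorescence (485/535 nm) normalised to 0.29 uM artemisinin and DMSO.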

[7] = qHTS profiling of the MIPE4 collection as inhibitors of Plasmodium falciparum (DD2) proliferation (AID 743345; call rule not given here); settings: P. falciparum Dd2 in erythrocytes, SYBR Green DNA, 72 h; at 28.5 µM (top of the series)
In short: as §1

[8] = qHTS profiling of the MIPE4 collection as inhibitors of Plasmodium falciparum (DD2) proliferation (Rep 2) (AID 743346; call rule not given here); settings: P. falciparum Dd2 in erythrocytes, SYBR Green DNA, 72 h; at 28.5 µM (top of the series)
In short: as §1

[9] = qHTS profiling of the MIPE4 collection as inhibitors of Plasmodium falciparum (HB3) proliferation (AID 743347; call rule not given here); settings: P. falciparum HB3 in erythrocytes, SYBR Green DNA, 72 h; at 28.5 µM (top of the series)
In short: as §1

[10] = molecular target: Tyrosyl-DNA phosphodiesterase 1 (Homo sapiens) (UniProt Q9NUW8); experiment: Confirmation Assay for Inhibitors of Tyrosyl-DNA Phosphodiesterase (TDP1) (AID 489007); settings: recombinant human TDP1 enzymatic activity, dose-response; also: potency is read from the fitted curve at half-maximal effect; nearly all actives have a fitted effect of over 40% in size
Chain of Tyrosyl-DNA phosphodiesterase 1 (Homo sapiens) (Q9NUW8 whole entry, looked up): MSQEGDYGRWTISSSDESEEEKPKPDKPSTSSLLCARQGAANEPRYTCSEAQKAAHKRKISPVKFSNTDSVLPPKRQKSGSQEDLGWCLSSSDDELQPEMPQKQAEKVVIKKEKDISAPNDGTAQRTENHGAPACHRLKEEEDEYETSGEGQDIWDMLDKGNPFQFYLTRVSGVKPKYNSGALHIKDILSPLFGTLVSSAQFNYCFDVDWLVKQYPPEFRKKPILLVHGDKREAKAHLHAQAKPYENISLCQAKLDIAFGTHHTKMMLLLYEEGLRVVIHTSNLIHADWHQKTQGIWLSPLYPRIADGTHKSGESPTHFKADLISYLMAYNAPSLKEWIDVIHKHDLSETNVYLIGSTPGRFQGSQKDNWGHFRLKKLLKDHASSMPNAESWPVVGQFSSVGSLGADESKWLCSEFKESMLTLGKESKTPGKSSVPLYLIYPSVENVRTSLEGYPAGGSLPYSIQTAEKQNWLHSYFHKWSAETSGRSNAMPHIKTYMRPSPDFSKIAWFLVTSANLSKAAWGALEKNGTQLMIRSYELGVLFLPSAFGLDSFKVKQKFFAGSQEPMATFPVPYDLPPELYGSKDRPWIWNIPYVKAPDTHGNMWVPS
In short: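 Recombinant E. coli-expressed Tdp1 (1 nM final) was preincubated with compounds 15 min at room temperature, then reacted 5 min with 15 nM 5'-biotin/3'-phosphotyrosine-FITC DNA substrate; cleavage read as loss of AlphaScreen signal (10 ug/ml beads, 10 min).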

[11] = molecular target: Rap guanine nucleotide exchange factor 3 (Homo sapiens) (UniProt O95398); experiment: Confirmatory qHTS for antagonist of cAMP-regulated guanine nucleotide exchange factor 3 (EPAC1) (AID 1645880); also: nearly all actives have a fitted effect of over 55% in size
Chain of Rap guanine nucleotide exchange factor 3 (Homo sapiens) (O95398 whole entry, looked up): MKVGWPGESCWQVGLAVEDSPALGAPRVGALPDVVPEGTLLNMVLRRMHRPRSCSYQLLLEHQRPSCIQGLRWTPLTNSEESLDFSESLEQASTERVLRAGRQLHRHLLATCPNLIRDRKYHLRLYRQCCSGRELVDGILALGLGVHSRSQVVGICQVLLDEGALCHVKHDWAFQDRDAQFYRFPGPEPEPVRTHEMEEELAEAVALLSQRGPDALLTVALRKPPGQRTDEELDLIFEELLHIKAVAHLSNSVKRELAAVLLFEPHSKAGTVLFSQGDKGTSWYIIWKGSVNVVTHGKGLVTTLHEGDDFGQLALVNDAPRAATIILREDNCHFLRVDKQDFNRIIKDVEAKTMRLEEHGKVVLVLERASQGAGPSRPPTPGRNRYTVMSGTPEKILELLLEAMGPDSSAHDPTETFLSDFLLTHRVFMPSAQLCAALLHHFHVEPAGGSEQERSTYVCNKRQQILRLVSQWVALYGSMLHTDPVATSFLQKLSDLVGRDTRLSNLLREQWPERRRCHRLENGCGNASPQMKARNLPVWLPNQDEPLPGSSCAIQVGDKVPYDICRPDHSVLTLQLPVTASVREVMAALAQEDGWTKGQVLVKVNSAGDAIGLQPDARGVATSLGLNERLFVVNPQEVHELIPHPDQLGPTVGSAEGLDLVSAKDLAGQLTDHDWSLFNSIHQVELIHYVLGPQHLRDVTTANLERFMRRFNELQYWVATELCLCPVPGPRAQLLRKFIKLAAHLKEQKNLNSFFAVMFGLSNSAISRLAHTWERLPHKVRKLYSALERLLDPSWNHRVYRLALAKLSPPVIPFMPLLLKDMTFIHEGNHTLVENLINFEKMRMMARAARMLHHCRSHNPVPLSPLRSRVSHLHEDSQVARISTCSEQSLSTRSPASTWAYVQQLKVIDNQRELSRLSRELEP
In short: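 Nucleotide exchange uses 100 nM EPAC1, 250 nM RAP1B-BODIPY-GDP and 50 uM GDP, with compounds in a concentration-titration series. After 5 min at room temperature, fluorescence (480 nm ex/540 nm em) is read every 5 min for 30 min. Data are normalized to control ATA and DMSO.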

[12] = molecular target: Rap guanine nucleotide exchange factor 3 (Homo sapiens) (UniProt O95398); experiment: Confirmatory qHTS for agonist of cAMP-regulated guanine nucleotide exchange factor 3 (EPAC1) (AID 1645881);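 also: EPAC1 catalysed release of BODIPY-GDP from Rap1B seen as fluorescence loss; nearly all actives have a fitted effect of over 75% in size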
[13] = molecular target: Rap guanine nucleotide exchange factor 4 (Homo sapiens) (UniProt Q8WZA2); experiment: Confirmatory qHTS for agonist of cAMP-regulated guanine nucleotide exchange factor 4 (EPAC2) (AID 1645884);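 also: nucleotide exchange releases bodipy-GDP from Rap1 and this lowers its fluorescence; nearly all actives have a fitted effect of over 65% in size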
Chain of Rap guanine nucleotide exchange factor 4 (Homo sapiens) (Q8WZA2 whole entry, looked up): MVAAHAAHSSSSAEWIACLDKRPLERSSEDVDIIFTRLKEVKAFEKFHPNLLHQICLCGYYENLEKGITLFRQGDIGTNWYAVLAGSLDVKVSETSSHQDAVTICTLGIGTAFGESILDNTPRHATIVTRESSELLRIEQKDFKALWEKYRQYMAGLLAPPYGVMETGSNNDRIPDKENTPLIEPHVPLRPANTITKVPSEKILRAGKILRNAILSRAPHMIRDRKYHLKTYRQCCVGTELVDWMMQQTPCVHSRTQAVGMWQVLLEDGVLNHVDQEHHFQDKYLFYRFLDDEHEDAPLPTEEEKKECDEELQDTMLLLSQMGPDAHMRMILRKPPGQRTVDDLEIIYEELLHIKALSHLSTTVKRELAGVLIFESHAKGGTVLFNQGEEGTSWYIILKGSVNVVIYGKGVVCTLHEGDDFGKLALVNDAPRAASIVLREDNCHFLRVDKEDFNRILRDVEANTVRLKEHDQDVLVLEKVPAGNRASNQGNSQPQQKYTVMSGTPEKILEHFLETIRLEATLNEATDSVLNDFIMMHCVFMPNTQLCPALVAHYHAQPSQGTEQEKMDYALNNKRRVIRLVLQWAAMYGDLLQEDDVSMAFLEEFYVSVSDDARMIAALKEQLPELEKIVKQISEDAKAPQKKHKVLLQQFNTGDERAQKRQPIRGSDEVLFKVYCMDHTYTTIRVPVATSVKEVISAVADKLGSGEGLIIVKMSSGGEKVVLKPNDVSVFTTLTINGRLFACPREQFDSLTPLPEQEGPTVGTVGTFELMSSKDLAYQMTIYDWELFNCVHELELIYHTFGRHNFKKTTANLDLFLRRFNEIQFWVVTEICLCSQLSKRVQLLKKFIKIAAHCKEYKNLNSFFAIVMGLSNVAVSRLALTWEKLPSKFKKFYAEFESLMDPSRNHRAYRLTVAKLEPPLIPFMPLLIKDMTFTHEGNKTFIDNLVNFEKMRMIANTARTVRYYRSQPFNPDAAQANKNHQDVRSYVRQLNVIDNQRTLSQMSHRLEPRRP

[14] = molecular target: Rap guanine nucleotide exchange factor 3 (Homo sapiens) (UniProt O95398); experiment: Counterscreen qHTS for agonist of cAMP-regulated guanine nucleotide exchange factor 3 (EPAC1) (AID 1645889); also: nearly all actives have a fitted effect of over 40% in size
In short: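 Rap1B-BODIPY-GDP 250 nM + GDP 50 uM; cpds 7-pt, final 9.74 nM–152 uM (activator mode) or from 7.32 nM upwards (inhibitor mode); RT; FI 480/540 nm at 5 and 30 min, then ± cAMP, reread.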

[15] = molecular target: Rap guanine nucleotide exchange factor 4 (Homo sapiens) (UniProt Q8WZA2); experiment: Confirmatory qHTS for antagonist of cAMP-regulated guanine nucleotide exchange factor 4 (EPAC2) (AID 1645885); also: nearly all actives have a fitted effect of over 25% in size; also: potency is read from the fitted curve at half-maximal effect

For `Cc1ccc(S(=O)(=O)Nc2cc(C(F)(F)F)ccc2C(=O)Nc2nc(-c3ccccc3)cs2)cc1`, the Potency [1] was “inactive”, the Potency [2] was 4.17 µM (active) and the Potency [3] was 4.17 µM (active). The Potency [4] was “inactive”, the Z-AUC [5] was 0.58 (inactive) and the Z-AUC ([5]; measured here: PEO1 parental Z-AUC) was 0.184. The Z-AUC ([5]; measured here: PEO4 Z-AUC) was -0.358.
For `CC(=O)Nc1sc2c(c1-c1ccc(N3CCN(C)CC3)cc1)CCNC2`, the Potency [1] was “inactive” and the Potency [4] was “inactive”.
With `O=C1CCc2cc(S(=O)(=O)Nc3cccc(Cl)c3)ccc2N1` the Potency [1] was “inactive”, the Potency [2] was “inactive” and the Potency [4] was “inactive”.
For `CC(C)(C)n1nc(Cc2cccc3ccccc23)c2c(N)ncnc21`, the parasite growth, % of DMSO control [6] was 23.2%, the parasite growth remaining, % of DMSO control (lower = more inhibition) [7] was 58% and the parasite growth, % of control (lower = inhibition) [8] was 52.6%. For the same molecule, the growth, % of control [9] was 12.7%, the Potency [1] was “inactive” and the Potency [4] was “inactive”.
With `Cc1ccc(NC(=O)CN2C(=O)N/C(=C\c3cccn3-c3cccc(C(=O)O)c3)C2=O)cc1` the Potency [10] was 1.12 µM (active) and the Potency [1] was “inactive”.
For `CCC(=O)NC(c1cccs1)c1cc(Cl)c2cccnc2c1O` (configuration not stated), the Potency [1] was “inactive”, the Potency [11] was “inactive” and the outcome [12] was “inactive”. For the same molecule, the outcome [13] was “inactive” and the outcome [14] was “inactive”.
In the case of `CCC(=O)NC(c1cccs1)c1cc(Cl)c2ccccc2c1O` (configuration not stated), the Potency [1] was “inactive”, the Potency [11] was “inactive” and the outcome [12] was “inactive”. For the same molecule, the activation [13] was 0.826% [at 17.1 µM] (inactive), the activity change, negative = inhibition [15] was -13.9% [at 12.7 µM] (inactive) and the activation [14] was 29.3% [at 30.8 µM] (inactive).
With `O=C1CCCC2=C1C(c1ccccc1I)N=C(Nc1nc3ccccc3o1)N2` (configuration not stated) the Potency [1] was “inactive” and the Potency [4] was “inactive”.
With `CCC(=O)NC(c1cc(Cl)c2ccccc2c1O)C(C)C` (configuration not stated) the Potency [1] was “inactive”, the outcome [12] was “inactive” and the outcome [13] was “inactive”. For the same molecule, the Potency [15] was “inactive” and the outcome [14] was “inactive”.
With `Cc1ccc(NS(=O)(=O)c2cc3c(cc2Cl)CCC(=O)N3)cc1Cl` the Potency [1] was “inactive” and the Potency [4] was “inactive”.
For `CC(=O)NC(c1cc(Cl)c2ccccc2c1O)C(C)C` (configuration not stated), the Potency [1] was “inactive”, the outcome [12] was “inactive” and the activation [13] was 9.17% [at 17.1 µM] (inactive). The activity change, negative = inhibition [15] was -39.3% [at 12.7 µM] (inactive) and the activation [14] was 8.27% [at 30.8 µM] (inactive).
In the case of `Nc1ccc(-c2ccnc(NCCCNC(=O)c3c(Cl)cccc3Cl)n2)cc1`, the Potency [1] was “inactive” and the Potency [4] was “inactive”.
For `CCC(=O)NC(c1ccco1)c1cc(Cl)c2ccccc2c1O` (configuration not stated), the Potency [1] was “inactive”, the outcome [12] was “inactive” and the outcome [13] was “inactive”. For the same molecule, the Potency [15] was 53.6 µM (active) and the outcome [14] was “inactive”.
